Measurements from ChEMBL document CHEMBL3433997, “St. Jude Leishmania screening dataset” (2016).

Assays:
Format in all cases: functional
[1] = biological target: Solute carrier family 2, facilitated glucose transporter member 1 (Homo sapiens) (UniProt P11166); experiment: ST_JUDE_LEISH: Cytotoxicity at 2uM final concentration against transgenic Leishmania Mexicana promastigotes LmGLUT1 that are glucose transport deficient and complemented with the human glucose transporter GLUT1. Activity is measured by DNA content using SYBR green in vitro
Chain of Solute carrier family 2, facilitated glucose transporter member 1 (Homo sapiens) (P11166 whole entry): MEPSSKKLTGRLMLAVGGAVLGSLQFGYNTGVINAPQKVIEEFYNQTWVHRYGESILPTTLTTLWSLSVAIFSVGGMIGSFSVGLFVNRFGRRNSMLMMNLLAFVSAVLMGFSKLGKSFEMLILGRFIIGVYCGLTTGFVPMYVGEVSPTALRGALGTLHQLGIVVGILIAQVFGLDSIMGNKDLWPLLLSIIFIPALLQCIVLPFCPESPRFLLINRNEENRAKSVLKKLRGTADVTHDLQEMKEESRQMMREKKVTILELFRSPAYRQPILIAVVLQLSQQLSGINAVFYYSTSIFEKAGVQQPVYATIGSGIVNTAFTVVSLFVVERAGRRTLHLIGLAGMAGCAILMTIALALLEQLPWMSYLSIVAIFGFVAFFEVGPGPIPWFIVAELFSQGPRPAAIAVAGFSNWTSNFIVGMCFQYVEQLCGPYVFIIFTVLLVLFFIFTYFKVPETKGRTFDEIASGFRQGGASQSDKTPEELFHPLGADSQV

[2] = biological target: Hexose transporter 1 (Plasmodium falciparum) (UniProt O97467); experiment: ST_JUDE_LEISH: Cytotoxicity at 2uM final concentration against transgenic Leishmania Mexicana promastigotes LmPfHT that are glucose transport deficient and complemented with the Plasmodium falciparum hexose transporter. Activity is measured by DNA content using SYBR green in vitro
[3] = biological target: Glucose transporter (Leishmania mexicana) (UniProt O61059); experiment: ST_JUDE_LEISH: Cytotoxicity at 2uM final concentration against transgenic Leishmania Mexicana promastigotes LmGT2 that are glucose transport deficient and complemented with the L. Mexicana glucose transporter 2. Activity is measured by DNA content using SYBR green in vitro

SMILES | inhibition [1] [%] | inhibition [2] [%] | inhibition [3] [%]
CC1CCCN(C(=O)c2cc(-c3ccccn3)nc3c(Cl)cccc23)C1 (stereo not drawn) | 2.19 | 1.26 | 1.25
CC(Cc1ccc(NS(=O)(=O)c2ccc(CC(C)NCCc3cccc(Cl)c3)cc2)cc1)NCCc1cccc(Cl)c1 (stereo not drawn) | 0.89 | 9.69 | 7.25
Cc1cc(NS(=O)(=O)c2cccc(C(C)N3CCC(N4CCCC4)CC3)c2)ccc1C(C)C (stereo not drawn) | 6.44 | 5.82 | 1.55
CN1CCN(c2ccnc3cc4ccccc4cc23)CC1 | -3.09 | -3.08 | -0.9
COc1ccccc1C1CN(Cc2coc3ccccc3c2=O)Cc2ccccc2O1 (stereo not drawn) | 0.38 | 0.56 | 0.45
CC1(C)N=C(N)N=C(Nc2ccc(Cl)cc2)N1 | 14.5 | 14.3 | 11.4
O=C(Nc1cccc(CN2CCCN(CC3CCCCC3)CC2)c1)c1cc2ccccc2s1 | 1.81 | 0.88 | -8.67
CCC(C)NCCC(c1ccccc1)c1ccccc1O (stereo not drawn) | 5.11 | 4.69 | 4.41
O=C(NCCCCN1CCC(O)(c2ccc3c(c2)OCO3)CC1)c1ccc(NC(=O)c2ccc(Cl)cc2)cc1 | -1.5 | 1.45 | -1.6
O=C(NCCCN1CCCCC1)c1cccc(Nc2nccc(Nc3ccc(Oc4ccccc4)cc3)n2)c1 | -2.69 | -2.52 | -2.53
Cc1ccccc1N1CCN(c2ccc(C(=O)Nc3ccccc3)cn2)CC1 | 9.19 | 7.8 | 3.84
Cc1ccc(O)c(C(=O)c2cc(C(=O)Nc3ccccc3C)c(=O)n(-c3ccccc3C)c2)c1 | 4.62 | 3.71 | 1.81
O=C(NCCCN1CCCC1=O)NCc1ccccc1 | 0.3 | -0.23 | -0.11
Fc1ccc2[nH]c3c(NCCN4CCCCC4)ncnc3c2c1 | -3.47 | -0.73 | -1.11
COc1cccc(Nc2c(C(N)=O)cnc3ccc(-c4ccc([S+](C)[O-])cc4)cc23)c1 (stereo not drawn) | 2.64 | 4.5 | 0.66
CCNc1cc(C(=O)N[C@@H](Cc2ccccc2)[C@H](O)CNC2CCC(C(C)(C)C)CC2)cc(N2CCCC2=O)c1 (stereo partly drawn) | 0.78 | 1.1 | -2.55
O=C(Nc1ccc(-c2csc(-c3nc4ccccc4[nH]3)c2)cc1)Nc1ccc(F)c(F)c1F | 0.67 | 2.98 | 2.02
Oc1c(C(Nc2ccccn2)c2ccco2)cc(Cl)c2cccnc12 (stereo not drawn) | 0.55 | 1.24 | -1.1
COC(=O)c1cccc(CNCc2cccc(-c3cccc(-c4nc5cc(C(F)(F)F)ccc5[nH]4)c3)c2)c1 | -1.41 | -2.35 | -2.5
CCCc1ccc(S(=O)(=O)NC2CCN(C(=O)Nc3ccc(I)cc3)CC2)cc1 | 5.43 | 5.51 | 5.03
COc1ccc2nc(-c3ccccc3)cc(N/N=C/c3ccc([N+](=O)[O-])o3)c2c1 | 15.9 | 10.5 | 10.3
CCCCNCC(O)COc1ccccc1-c1ccc(N/N=C/c2cccc3ccccc23)nn1 (stereo not drawn) | 3.78 | 3.6 | 1.78
CC(C)(O)CC(C)(C)c1cc(Cl)ccc1O | 6.46 | 5.76 | 4.82
O=C(NC1CCN(Cc2ccccc2)CC1)c1ccc(-c2nc3cc(F)c(F)cc3[nH]2)s1 | 3.16 | 3.84 | 5.72

SMILES | inhibition [1] [%] | inhibition [2] [%] | inhibition [3] [%]
C[C@H](Cc1ccc(OCCNC[C@H](O)c2cccc(Cl)c2)cc1)NC[C@H](O)c1ccc(Cl)c(Cl)c1 | 2.67 | 1.89 | 3.19
O=C(C=Cc1ccc(Cl)c(Cl)c1)NCCCCCN1CCC(CCNS(=O)(=O)c2ccc(Br)cc2)CC1 | 2.45 | 1.43 | 2.53
COc1ccccc1-n1c(SCC(=O)Nc2ccccc2F)nc2cccnc21 | 2.95 | 1.38 | 2.25
CS(=O)(=O)Cc1ccc(Nc2nccc(-c3c(-c4cccc(NC(=O)C5CCCCC5)c4)nn4ncccc34)n2)cc1 | 3.22 | 5.62 | 1.63
COc1ccc(-c2ccc(NC(=O)c3cccc(C#N)c3)cc2)cc1CN(C)C | 1.28 | 0.34 | 0.41
CCNC(=O)Nc1ccc(N(C)c2ccnc(Nc3ccc(CS(C)(=O)=O)cc3)n2)cc1 | 13.5 | 12.2 | 9.58
O=C(Nc1ccc(F)c(C(F)(F)F)c1)N[C@H]1CCN(CCCCCNC(=O)C2CC2c2ccc(Cl)c(Cl)c2)C1 (stereo partly drawn) | -0.22 | -0.44 | -2.52
CCOc1cc(C)ccc1C1CCN(CCCCNC(=O)c2ccc(-c3ccc(C(F)(F)F)cn3)cc2)CC1 | 10.4 | 9.74 | 7.82
O=C(NCCCN1CCN(c2cccc(Cl)c2)CC1)c1ccc(-c2nc3cc(Cl)c(Cl)cc3[nH]2)cc1 | 11.3 | 8.6 | 13.7
CCCCOc1ccc(C(O)C(CN2CCCCC2)c2ccccc2)cc1 (stereo not drawn) | 1.61 | 1.36 | 0.33
CC(C)CCNC(=N)Nc1ccc(OCCCCCOc2ccc(NC(=N)NCCC(C)C)cc2)cc1 | 6.46 | 3.87 | -1.73
COc1ccc(C2CC(=O)C3=C(C2)NC(C)=C(C(=O)OC2CCCC2)C3c2cccc(O)c2)cc1 (stereo not drawn) | 0.09 | 0.95 | -0.53
CN(C)CCCOc1ccc(CCNCc2cccc(Oc3ccc(Cl)cc3)c2)cc1 | 14 | 16.4 | 13.7
COc1ccc2ncc(F)c(CCN3C4CCC3CC(NCc3cc5c(cn3)OCS5)C4)c2n1 (stereo not drawn) | 32.5 | 41.5 | 64.1
O=C(/C=C/c1ccc(Cl)cc1)NCCCCCN1CCC(C(=O)Nc2ccc(Cl)c(Cl)c2)CC1 | -0.38 | -2.11 | -0.64
COc1ccc2nccc([C@@H](O)CN3CCC(NCc4nc5c(F)cccc5[nH]4)CC3)c2c1 | 1.46 | 0.84 | -0.41
COc1ccc(-c2cc(C(=O)N[C@@H](CC3CCCCC3)C(=O)NCCN3CCCCC3)ccc2O)cc1 | -0.43 | -0.56 | -0.35
CC(C)NCc1ccc(-c2cccc(-c3nc4ccccc4[nH]3)c2)cc1 | 13.3 | 11.8 | 10.3
NC(=O)C1CCN(Cc2cccc(-c3cccc(-c4nc5cc(C(F)(F)F)ccc5[nH]4)c3)c2)CC1 | 13.1 | 11.4 | 10.3
O=C(Nc1cccc(CN2CCCN(CC3CC3)CC2)c1)c1ccc(-c2ccccc2)cc1 | 3.62 | 4.69 | -0.4
CC(=O)Nc1ccc(OCCCN(Cc2ccccc2OC(F)(F)F)c2ccc(C(F)(F)F)c(C#N)c2)c(Cl)c1 | 2.37 | -1.13 | 1.86
COc1ccc2ncc(F)c([C@@H](O)CN3CCC(NCc4cc(C#N)c5c(c4)CCO5)CC3)c2n1 | 3.43 | 3.05 | 0.58
CC(C)CCN(Cc1cncn1Cc1cccc(C(F)(F)F)c1)C(=O)c1cncc(-c2ccccc2)c1 | 3.6 | 4.72 | 1.28
CC(=O)NCCNc1cc(N2CCc3ncnc(Nc4ccc(OCc5c(F)cccc5F)c(Cl)c4)c3C2)ncn1 | 0.69 | 1.6 | 1.84

SMILES | inhibition [1] [%] | inhibition [2] [%] | inhibition [3] [%]
Cc1ccccc1OCC(O)CNC1CCC(NCC(O)COc2ccccc2C)CC1 (stereo not drawn) | 10.2 | 10.5 | 5.8
O=C(c1ccc(F)c(F)c1)N1CCOC(CCN2CCC(c3ccccc3)CC2)(c2ccc(Cl)c(Cl)c2)C1 (stereo not drawn) | 4.15 | 2.12 | 3.63
COc1cc(SC)ccc1C(=O)N1CC(C)CC(C)C1 (stereo not drawn) | 11.1 | 11.1 | 9.2
O=C(NC1CC1)c1cnc(N2CCN(Cc3ccc(Cl)cc3)CC2)c(Cl)c1 | 5.43 | 1.16 | -5.97
CC(C)C[C@H](NC(=O)c1cc(-c2ccc(F)cc2)no1)C(=O)O.CC(C)C[C@H](NC(=O)c1conc1-c1ccc(F)cc1)C(=O)O | 1.19 | 2.32 | 2.96
CCCCCCP(=O)(COc1ccc(CCN(CC(O)COc2cccc3[nH]c(C(N)=O)cc23)CC(O)COc2cccc3[nH]c(C(N)=O)cc23)cc1)OCCCC (stereo not drawn) | 8.37 | 8.1 | 6.45
CC1CCCC(NC(=O)CCOc2ccccc2)C1 (stereo not drawn) | 7.23 | 6.34 | 6.88
CCN(CC)CCCC(C)Nc1ccnc2ccc(OC)cc12 (stereo not drawn) | 8.15 | 8.91 | 8.52
CCOc1ccc(C2CCN(CCCCNC(=O)c3ccc(NC(=O)c4ccc(Cl)cc4)cc3)CC2)c(Cl)c1 | 1.99 | 4.55 | 1.92
COCCNCc1ccc(-c2ccc3c(Nc4ccc(F)cc4Cl)ccnc3c2)o1 | 4.1 | 4.05 | 5.59
O=C(Nc1cccc2ccccc12)N1CCC(NS(=O)(=O)c2cccc(C(F)(F)F)c2)CC1 | 0.57 | 0.62 | 0.91
Cc1nc2nc(N)nc(N)c2c(C)c1Cc1ccc(C#N)cc1 | 0.34 | 4.37 | -0.44
Cc1cccc2nc(-c3ccc(-c4ccc(NC(=O)NCc5cccc(F)c5)cc4)cc3)[nH]c12 | 11.4 | 12.2 | 10.3
CS(=O)(=O)CCNc1cc(N2CCc3ncnc(Nc4ccc(OCc5cccc(F)c5)c(Cl)c4)c3C2)ncn1 | -0.04 | 0.75 | 0.08
Cc1cc(N(CCO)CCCN2CCCCC2)nc(Nc2ccc(Cl)cc2)n1 | 1.77 | 1.35 | 2.41
Cc1cccc2nc(-c3ccc(-c4cccc(NC(=O)Nc5ccsc5)c4)cc3)[nH]c12 | 1.48 | 0.08 | -1.47
O=C1CSc2ccc(CNC3CCN(CCc4c(Cl)cnc5ccc(F)cc45)CC3)nc2N1 | 0.93 | 1.12 | 2.97
Cc1cc(N[C@@H](Cc2ccccc2)C(=O)NCc2cccc(F)c2)nc(NCCc2cccnc2)n1 | 10.4 | 12.9 | 12.3
O=C(NCc1ccc(C(=O)NCc2cccc3ccccc23)cc1)c1ccc(O)c(-c2ccc(Cl)c(Cl)c2)c1 | 0.64 | 2.17 | 0.96
CC1(C)CCC(=Cc2ccc(Cl)cc2)CC1(O)Cn1ccnc1 (stereo not drawn) | 11.7 | 6.85 | 3.82
CO/C(=C\C=C\c1cc2cc(Cl)ccc2[nH]1)C(=O)NCCCN1CCN(c2cc(Cl)ccc2OC)CC1 | 1.52 | 1.33 | -1.6
Cc1cc(NCCc2cccc(F)c2)nc(NC(=N)Nc2cccc(C(F)(F)F)c2)n1 | 3.82 | 2.87 | 2.41
CCc1cc2c3c(N)nc(N)nc3ccc2n1CC | 40.4 | 58 | 39.4
